Reference: PubChem BioAssay
Active and inactive are the calls of the source.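 How the source made its calls: active means mean duplicate potentiation above the buffer control mean plus 5 SD of buffer wells; inactive means the rest.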

Each compound was assayed against Potassium voltage-gated channel subfamily KQT member 2 (Rattus norvegicus) (UniProt O88943) (assay: rat KCNQ2 channel potentiation, selectivity assay for KCNQ1 potentiator project, KCNQ2-CHO-K1 cells (AID 493009;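 further: assay conditions were tuned for KCNQ1 rather than KCNQ2 modulators; signal is max minus min fluorescence divided by baseline after thallium stimulus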)). Settings: FluxOR thallium flux fluorescence, at 10 µM; stronger effect = higher value, scaled: buffer 0, activator control 100.
Potassium voltage-gated channel subfamily KQT member 2 (Rattus norvegicus), sequence (O88943 whole entry, looked up): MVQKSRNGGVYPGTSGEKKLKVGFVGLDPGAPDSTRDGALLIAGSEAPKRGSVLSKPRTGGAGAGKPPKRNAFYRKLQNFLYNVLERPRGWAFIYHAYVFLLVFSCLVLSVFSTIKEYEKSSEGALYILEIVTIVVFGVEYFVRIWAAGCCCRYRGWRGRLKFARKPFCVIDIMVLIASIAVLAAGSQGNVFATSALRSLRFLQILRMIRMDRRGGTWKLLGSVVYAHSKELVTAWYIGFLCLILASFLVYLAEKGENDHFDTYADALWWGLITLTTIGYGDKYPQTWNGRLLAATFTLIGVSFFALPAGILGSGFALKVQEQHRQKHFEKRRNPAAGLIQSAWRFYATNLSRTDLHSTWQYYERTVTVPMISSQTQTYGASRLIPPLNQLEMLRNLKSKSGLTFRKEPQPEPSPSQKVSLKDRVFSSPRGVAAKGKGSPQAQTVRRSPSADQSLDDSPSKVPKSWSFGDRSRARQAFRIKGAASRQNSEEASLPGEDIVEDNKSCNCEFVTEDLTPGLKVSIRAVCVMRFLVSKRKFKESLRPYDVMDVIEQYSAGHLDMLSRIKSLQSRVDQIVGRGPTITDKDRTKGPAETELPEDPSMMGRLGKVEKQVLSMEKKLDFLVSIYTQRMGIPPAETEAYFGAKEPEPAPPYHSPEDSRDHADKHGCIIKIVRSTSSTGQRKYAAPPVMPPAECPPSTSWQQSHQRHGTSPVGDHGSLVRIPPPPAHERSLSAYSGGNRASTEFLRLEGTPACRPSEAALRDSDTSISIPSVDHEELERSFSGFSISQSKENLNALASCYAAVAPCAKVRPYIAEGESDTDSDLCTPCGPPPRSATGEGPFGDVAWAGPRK

Row | Compound | potentiation | outcome
1 | CC(C)C1Cc2c(sc3[nH]c(=S)n(Cc4ccccc4)c(=O)c23)CO1 (stereo not given) | 362% (active) | –
2 | Cc1ccc(-n2c(=S)[nH]c3c(oc4ccccc43)c2=O)cc1C | 150% (active) | –
3 | COC(=O)c1ccc(CSc2ncnc3sc(C)c(C)c23)o1 | 163% (active) | –
4 | CN(C)C(=S)NC(=O)c1cccc(Cl)c1 | 142% (active) | –
5 | Cc1ccc(Cl)cc1NC(=S)N/N=C/c1cccc2ccccc12 | – | inactive
6 | O=C(NC(=S)Nc1ccccc1F)c1ccc(Br)o1 | 261% (active) | –
7 | CCOc1ccc(C(=O)NC(=S)N(Cc2ccccc2)Cc2ccccc2)cc1 | 522% (active) | –
8 | Cc1ccc(C)c(S(=O)(=O)NCC(=O)N2CCCC2)c1 | – | inactive
9 | O=c1[nH]cc(S(=O)(=O)c2ccccc2)[nH]1 | – | inactive
10 | COc1cccc(OC)c1OCCOCCN1CCN(C)CC1 | – | inactive
11 | O=c1[nH]cc(N=Cc2cc(Cl)cc(Cl)c2O)c(=O)[nH]1 | – | inactive
12 | COc1ccccc1OCCc1nnc(N)s1 | – | inactive
13 | COc1cccc2sc(NNC(=O)c3nc4ccccc4s3)nc12 | 420% (active) | –
14 | CCC1CCCCN1C(=S)NC(=O)c1cccs1 (stereo not given) | 493% (active) | –
15 | C=CCn1c(O)c(N=NC(=S)Nc2cccc(OC)c2)c2ccccc21 | 271% (active) | –
16 | CCCCn1c(SCC(=O)/C(C#N)=C(\C)N)nc2ccccc2c1=O | – | inactive
17 | COc1ccc([N+](=O)[O-])cc1NC(=O)c1cccnc1 | – | inactive
18 | O=C(/C=C/c1ccco1)NC(=S)Nc1ccccc1O | – | inactive
19 | O=C(NC(=S)N1CCN(c2ccc([N+](=O)[O-])cc2Cl)CC1)c1ccco1 | – | inactive
20 | CC(/C=N/n1c(C2CCCCC2)n[nH]c1=S)=C\c1ccccc1 | 423% (active) | –

Row | Compound | potentiation | outcome
21 | CCCN(C(=O)c1cn(-c2ccccc2)nc1-c1ccc(OC)cc1)C1CCS(=O)(=O)C1 (stereo not given) | – | inactive
22 | CCOC(=O)c1sc(N2N=C(C)C(N=Nc3cccc(C)c3)C2=O)nc1C (stereo not given) | 148% (active) | –
23 | CC1CCN(C(=S)NC(=O)c2cccc([N+](=O)[O-])c2)CC1 | 189% (active) | –
24 | Cc1[nH]n(-c2cccc3ccccc23)c(=O)c1/C=N/c1sc2c(c1C#N)CCC2 | 288% (active) | –
25 | CCc1ccc2nc(N(CCCN(C)C)C(=O)c3ccc(S(=O)(=O)N4CCCc5ccccc54)cc3)sc2c1 | – | inactive
26 | CC(NC(=O)c1ccncc1)C(C)(C)C (stereo not given) | – | inactive
27 | CCN(c1ccccc1)S(=O)(=O)c1ccc(OC)c(OC)c1 | 162% (active) | –
28 | O=C(NC(=S)N(CCc1ccccc1)CCc1ccccc1)c1ccco1 | 560% (active) | –
29 | COc1cccc2sc(Nc3nnc(-c4ccccc4Cl)o3)nc12 | – | inactive
30 | O=C(NC(=S)Nc1ccccc1N1CCOCC1)c1cccc([N+](=O)[O-])c1 | – | inactive
31 | COc1cccc2sc(N(CCCN(C)C)C(=O)c3ccc(S(=O)(=O)N4CCCc5ccccc54)cc3)nc12 | – | inactive
32 | CN1CCN(C(=O)/C(=C/c2ccccc2)c2ccccc2)CC1 | – | inactive
33 | O=C(/C=C/c1ccccc1Cl)c1ccccc(=O)c1O | 374% (active) | –
34 | O=Cc1cc2ccccc2nc1SCCCF | – | inactive
35 | O=c1c2cc(Cl)ccc2nc(-c2ccccc2)n1O | 269% (active) | –
36 | Cc1ccc(C(C(=O)NC2CCCCC2)N(Cc2cccnc2)C(=O)C2COc3ccccc3O2)o1 (stereo not given) | – | inactive
37 | CC(C)n1c(O)c(N=NC(=O)C2COc3ccccc3O2)c2ccccc21 (stereo not given) | 208% (active) | –
38 | COc1ccc(/C=C2\SC(=S)N(NS(=O)(=O)c3ccc(C)cc3)C2=O)c(OC)c1 | 261% (active) | –
39 | CCOC(=O)Cc1csc(NC(=S)NC(=O)c2ccc(F)cc2)n1 | – | inactive
40 | CSC(=S)N/N=C/c1ccc(Br)cc1 | 179% (active) | –
